The full list was thinned out, with hits kept by preference.
Pf Dd2 inh – inhibitors of Plasmodium falciparum Dd2 growth; P. falciparum Dd2 growth, SYBR Green, 72 h; Potency, µM (titrated, usually from 28.9 µM), hits mostly inhibitors; AID 1347417; hit rate 4.3% among 120,000; active = well fitted inhibition curve with a large enough effect; note: nearly all actives have a fitted effect of over 65% in size
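Infected erythrocytes (Dd2, 0.3% parasitemia, 2.5% hematocrit final) are added to compound in RPMI-1640/Albumax II medium, grown 72 h at 37C in low oxygen, then lysed with saponin/Triton-X containing SYBR Green and read by fluorescence.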
Numbers stand for hits; [ ] = remark or other dose.

Screening COc1ccc(-c2cc(C(=O)NCc3cnn(C)c3)c3c(c2)N(C)CCO3)cc1 returned Pf Dd2 inh inactive.
`O=C(Nc1cccc(Br)c1)N1CCC2(CC1)SCC(=O)N2Cc1ccco1` gave Pf Dd2 inh inactive.
`COc1ccc(CN2CCC3(C2)C(=O)N(Cc2ccccc2)c2ccccc23)cc1` (stereo unspecified) gave Pf Dd2 inh inactive.
O=C(N[C@@H]1COCC[C@@H]1OCC1CC1)c1conc1-c1ccccc1 was read as Pf Dd2 inh inactive.
Screening CNC(=O)c1cc(-c2ccccc2F)cc2c1OCCN2Cc1cccnc1 returned Pf Dd2 inh inactive.
For Cc1nc(CC2CCN(Cc3cc4n(n3)CCNC4)CC2)no1 the results were Pf Dd2 inh inactive.
`CCCn1cc(NC(=O)C[C@H]2NC(=O)c3ccccc3NC2=O)c(C)n1` gave Pf Dd2 inh inactive.
`CC1(C)[C@H](Cc2cc(-c3ccc(F)cc3)on2)C[C@@H]1NCc1cccnc1` gave Pf Dd2 inh 7.94µM.
`CCCNC(=O)NC[C@@H]1C=C(C)[C@H](Cc2nc3ncccc3[nH]2)C[C@H]1C(C)C` gave Pf Dd2 inh inactive.
Screening Cc1ccccc1Cn1c(=O)n(CC2CCC(C(=O)N3CCOCC3)CC2)c(=O)c2sccc21 (stereo unspecified) returned Pf Dd2 inh inactive.
For CN(C)c1ccc(NC(=O)Cn2cccc2-c2nc(-c3ccc4c(c3)OCO4)no2)cc1 the results were Pf Dd2 inh inactive.
COC(=O)[C@@H](Cc1c[nH]c2ccccc12)NC(=O)[C@H]1CNCCN1S(=O)(=O)c1ccccc1 was read as Pf Dd2 inh inactive.
For O=C(CSCc1ccc(F)cc1)N1CCN(c2ccccc2F)CC1 the results were Pf Dd2 inh inactive.
For Cn1nccc1C(=O)N1CC(c2ncc3c(-c4ccccc4)nccn23)C1 the results were Pf Dd2 inh inactive.
For COc1ccc(C(=O)N2CCN(C(=O)c3nnn4c3COC(c3ccccc3)C4)CC2)c(C)c1 (stereo unspecified) the results were Pf Dd2 inh inactive.
For COCCNC(=O)C[C@@H]1C[C@@H](C(C)C)[C@H](CNC(=O)c2cnccn2)C=C1C the results were Pf Dd2 inh inactive.
For O=C(Nc1ccc(F)c(F)c1)c1cc(S(=O)(=O)NC2CCCC2)ccc1F the results were Pf Dd2 inh inactive.
`COc1cccc(NC(=O)CC2CCCCN(C)C2=O)c1` (stereo unspecified) gave Pf Dd2 inh inactive.
For Cc1ccc(C(=O)NC2CCN(c3cc(C(F)(F)F)nc(C)n3)CC2)cc1 the results were Pf Dd2 inh inactive.
Screening O=C1NC(=NC2CCCC2)C2(CCCN([S+](=O)([O-])c3ccccc3)C2)N1c1cc(F)cc(F)c1 (stereo unspecified) returned Pf Dd2 inh inactive.
O=C(CCc1nc2ccccc2[nH]1)NC1CCN(C(=O)N2CC3CC(C2)[C@H]2CCCC(=O)N2C3)CC1 (stereo partly specified) was read as Pf Dd2 inh inactive.
For CCc1ccccc1Nc1cc(C(=O)NCCCN(C)C2CCCCC2)c2ccccc2n1 the results were Pf Dd2 inh inactive.
For CCOc1ccccc1NC(=O)CN1C(=O)C(=O)c2ccccc21 the results were Pf Dd2 inh inactive[5.79 µM].
O=C(COc1ccc(Cl)cc1)N1CCN(c2ccccc2)C(=O)C1 was read as Pf Dd2 inh inactive.
O=C1[C@@H]2C[C@@H](O)CN2C2(CN(Cc3ccccc3Cl)C2)C(=O)N1Cc1ccccc1F was read as Pf Dd2 inh inactive.
Screening Cc1ccc(Cl)cc1N1CCN(C(=O)CCC(=O)Nc2ccc3nc(N4CCC(C)CC4)cc(C)c3c2)CC1 returned Pf Dd2 inh 3.55µM.
CCCCN(CC)CCCNC(=O)c1cn(C)c(=O)c2c1c1ccccc1n2C was read as Pf Dd2 inh inactive.
Screening COc1ccc(NC(=O)c2ccco2)cc1NC(=O)C(C)(C)Oc1ccc(Cl)cc1 returned Pf Dd2 inh 10µM.
For CCc1cccc(NC(=O)Nc2csc3c2CCCC3)c1 the results were Pf Dd2 inh 10µM.
For CCOC(=O)c1sc(N2C(=O)c3oc4ccc(F)cc4c(=O)c3C2c2cccc(OC)c2)nc1C (stereo unspecified) the results were Pf Dd2 inh inactive.
`Cc1c(-c2ccc(F)cc2)[nH]c2ccc(CNC(=O)CN3CCOC3=O)cc12` gave Pf Dd2 inh inactive.
`CCOC(=O)c1ccc(N2C(=O)c3n[nH]c(-c4cccs4)c3C2c2cccc(OC)c2)cc1` (stereo unspecified) gave Pf Dd2 inh 3.5µM.
`CCCN1C(=O)C(CC(=O)NC(C)CC)Sc2ncccc21` (stereo unspecified) gave Pf Dd2 inh inactive.
Screening COc1cccc(-c2cc(-c3c(C)noc3C)c3cncn3c2)c1 returned Pf Dd2 inh 5.62µM.
Screening Cc1ccc(Cn2cnc3nc4c(cc3c2=O)CCCC4)cc1 returned Pf Dd2 inh inactive.
Screening CN(CC1CCOC1)C(=O)NCc1cccc(F)c1 (stereo unspecified) returned Pf Dd2 inh inactive[5.79 µM].
For Cc1nc2c(c(-c3ccc(Cl)cc3)n1)CN(C(=O)c1ccccc1)CC2 the results were Pf Dd2 inh inactive.
`CNC(=O)[C@@H]1CN(C(=O)CCc2c[nH]c3ccccc23)C[C@H]1CO` gave Pf Dd2 inh inactive.
Cc1oc(-c2ccc(Cl)cc2)nc1CN1CCCC(C(=O)NCc2ccc(Cl)cc2)C1 (stereo unspecified) was read as Pf Dd2 inh inactive.
